HT1080NT lethal – kills 2HG-producing HT-1080-NT fibrosarcoma cells. HT-1080-NT fibrosarcoma viability, CellTiter-Glo ATP luminescence, 48 h. Potency, µM (top dose mostly 46.1 µM), inactives show at the highest dose activity, negative = less viability, actives largely listed as cytotoxic. actives 1.6% (n = 360,000). AID 686970;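 also: NT is the 2HG producing partner of a matched IDH1 knockdown line; 0% = DMSO-treated cells and -100% = media-only wells without cells; nearly all actives have a fitted effect of over 55% in size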
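Compounds were tested in concentration-response format on HT-1080-NT cells for 48 hours at 37 degrees C. Cell viability came from CellTiter-Glo luminescence; curves were classified by r2, response magnitude and activity.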
HT1080 IDH1KD tx – toxicity to HT-1080 IDH1 knockdown cells (counter line) | HT-1080 IDH1 knockdown viability, ATP luminescence, 48 h | Potency, µM (highest dose often 46.1 µM), for the others: at the highest dose activity, negative = toxicity, most hits filed as cytotoxic | actives 2% (n = 360,000) | AID 686971;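 also: 0% = DMSO wells and -100% = cell-free medium wells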
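% activity derives from luminescence (CellTiter-Glo), normalised to DMSO and no-cell wells. HT-1080-IDH1KD cells, 750/well, had 48 h compound exposure at 37 °C.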
KB-V1 MDR tox – kills drug-selected multidrug resistant KB-V1 cells. KB-V1 MDR cells viability, CellTiter-Glo, 72 h. actives 3.4% (n = 400,000). Potency, µM (top dose mostly 46.1 µM), hits mostly cytotoxic; also: % is scaled to controls: 0 for no effect and ±100 for the full control effect; nearly all actives have a fitted effect of over 60% in size
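Luminescent ATP read-out (CellTiter-Glo, 10 min) measures survival of drug-selected KB-V1 MDR cells after 72 h, 37 degrees C compound exposure. Medium: phenol-red-free DMEM, 10% FBS. Values from fitted concentration-response curves.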
MCF10A rerep – DNA re-replication induction in MCF 10a cells | Potency, µM (titrated, usually from 46.1 µM), for the others: at the top dose activity, positive = re-replication, actives largely listed as activators | actives 2.9% (n = 350,000) | AID 624296 | MCF 10A DNA re-replication, Hoechst nuclear intensity, 48 h; also: % of control where 0% means no effect; nearly all actives have a fitted effect of over 50% in size
SW480 rerep – inducers of DNA re-replication in SW480 colon cancer cells; actives 1.8% (n = 340,000); SW480 DNA re-replication, Hoechst DNA content imaging, 48 h; Potency, µM (top dose mostly 46.1 µM), for inactives: at the highest dose re-replication activation, actives largely listed as activators; AID 624297; also: % of control where 0% means no effect; nearly all actives have a fitted effect of over 55% in size
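Per well, 250 cells were exposed to pinned compound for 48 hr. Nuclear DNA was visualised with Hoechst (40 min, 37 C) and total object intensity recorded by fluorescence scanning.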
KB-3-1 cytotox – kills parental KB-3-1 adenocarcinoma cells; AID 1347075; KB-3-1 viability, CellTiter-Glo ATP luminescence, 72 h; Potency, µM (series often up to 46.1 µM), hits mostly cytotoxic; actives 1.4% (n = 400,000); also: % is scaled to controls: 0 for no effect and ±100 for the full control effect; nearly all actives have a fitted effect of over 60% in size
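Cytotoxicity measured as CellTiter-Glo luminescence after 72 h at 37 C. Compound titrations were pinned onto drug-naive KB-3-1 parental adenocarcinoma cells grown in DMEM with 10% FBS, and normalized data fitted to concentration-response curves.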
Starred values were filed as active, the others as inactive; i = inactive; ? = inconclusive; / = no result shown; [ ] = another dose, or the depositor's remark. In the library only some 8% were active in any assay of this set; here they are far more common. Calls follow the shape of the dose curve; as a rule, active = well fitted curve in the direction sought with a large enough effect; inconclusive = small, poorly fitted or top-dose-only effect, or another doubt; inactive = no such curve, though single readings can be large; an effect the other way counts as inactive or inconclusive. Potency is read from the fitted curve at half-maximal effect.

SMILES	HT1080NT lethal	HT1080 IDH1KD tx	KB-V1 MDR tox	MCF10A rerep	SW480 rerep	KB-3-1 cytotox
CN1CCN(C2Cc3cc(Cl)ccc3Sc3cc(F)ccc32)CC1 (centres undefined)	?	?	18µM*	?	?	18µM*
CCOC(=O)C1(CCCc2ccccc2)CCN(Cc2cnc(C)s2)CC1	18µM*	?	?	?	4%	i
O=C(c1ccc(Cn2c(=S)[nH]c3ccc(Br)cc3c2=O)cc1)N1CCN(C2CCCCC2)CC1	0%	5%	18µM*	?	?	?
C=CC(=O)Nc1sc2c(c1C(N)=O)CCCC2	-15%	-15%	?	21µM*	?	?
COc1ccc(C2CC(c3ccccc3)=NN2c2ccc(Cl)c(C(=O)O)c2)cc1 (centres undefined)	-11%	-24%	?	8.2µM*	?	i
Cc1cc(C)c2c(CC(=O)NCc3ccco3)coc2c1	?	?	15µM*	?	14%	?
CCOc1ccc(CCNC(=O)CSCc2nc(-c3cccc(C)c3)oc2C)cc1OCC	/	/	?	/	/	i
CC(C)(C)C1CCC2(CC1)NC(=S)N(c1ccccc1)N2 (centres undefined)	?	5.8µM*	i	?	-6%	?
CCOc1ccc(S(=O)(=O)Nc2ccc3c(c2)n(C)c(=O)n3C)cc1	?	-24%	15µM*	14%	-6%	?
COc1cccc2c1C(=O)c1c(O)c3c(c(O)c1C2=O)C[C@](O)(C(C)=O)C[C@H]3O[C@@H]1C[C@@H](N)[C@@H](O)[C@@H](C)O1	0.65µM*	0.41µM*	i	-36%	-132%	?
CCn1nnc2cc(C(=O)Nc3cccc(Cl)c3)ccc21	/	/	i	/	/	i
Cc1ccc(SCC(=O)OCC(=O)N(CC(C)C)c2c(N)n(Cc3ccccc3)c(=O)[nH]c2=O)c(C)c1	?	23µM*	i	?	?	i
CCC(=O)Nc1ccc(C)cc1-c1nc2ccccc2n(CC(=O)c2ccc(C)cc2)c1=O	/	/	i	/	/	i
Cc1ccc(S(=O)(=O)Nc2ccc(Cl)cc2O)cc1	?	?	21µM*	/	/	?
OCc1cc([C@@H](O)CNCCCCCCOCCCCc2ccccc2)ccc1O	/	/	i	/	/	i
O=C(Nc1nnc(-c2ccncc2)s1)Nc1ccc(Cl)cc1Cl	/	/	i	/	/	i
C=CCn1c(=O)c(C(=O)NCCc2ccccc2)c(O)c2ccccc21	-21%	-1%	21µM*	7%	-7%	i
Cc1c(CN2CCc3c([nH]c4ccccc34)C2C2CCCCC2)cnn1C (centres undefined)	-3%	-14%	i	18µM*	6%	i
Cc1nc(SCC(=O)NCC2CCCO2)c2c3c(sc2n1)CCC3 (centres undefined)	2%	0%	/	-1%	-3%	/
COC(=O)c1c(-c2ccsc2)sc2ccc(-c3cc(OC)c(OC)c(OC)c3)cc12	-10%	0%	i	1%	-19%[9.22 µM]	i
COCc1cc(C)nc(SCc2nc3ccccc3c(=O)[nH]2)c1C#N	?	-26%	i	2.1µM*	?	i
COc1cc2c(c(OC)c1OC)-c1ccc(N(C)CC(OC)OC)c(=O)cc1[C@@H](NC(C)=O)CC2	?	0.65µM*	?	0.58µM*	1.5µM*	0.52µM*
COc1ccc(-c2nc3ccccc3n3c(-c4ccccc4)c4c(=O)n(C)c(=O)n(C)c4c23)cc1OC	/	/	i	/	/	i
Cc1cccc(C(=O)N2CCc3cc(-c4nc(NC(=O)CN5CCCC5)sc4C)ccc32)c1	?	?	i	18µM*	?	i
COc1ccc(C=C2SC(=S)NC2=O)c(OC)c1OC	-7%	?	15µM*	27%	10%	?
SMILES	HT1080NT lethal	HT1080 IDH1KD tx	KB-V1 MDR tox	MCF10A rerep	SW480 rerep	KB-3-1 cytotox
O=C(CCNS(=O)(=O)c1ccc2c(c1)CCN2C(=O)C1CC1)Nc1ccc(OC(F)(F)F)cc1	/	/	?	/	/	i
COc1ccc(C(=O)NN=C2CCCC2)cc1OC	-15%	-25%	?	1%	-8%	i
COc1ccc(S(=O)(=O)Nc2cccc(SC)c2)cc1OC	-25%	-29%	7.3µM*	-3%	-6%	23µM*
CC1CCCCN1C(=O)CSc1nnc(-c2ccccc2Cl)o1 (centres undefined)	/	/	i	/	/	i
CN=C1SC(CC(=O)Nc2sc(C)c(C)c2C(=O)OC)C(=O)N1C (centres undefined)	8%	-5%	?	?	-3%	i
COc1ccc(-c2c[n+]3c(n2-c2ccccc2)SCC3)cc1	-23%	?	i	-3%	-4%	4.1µM*
CC(=O)c1cc(C(=O)N2CCc3c([nH]c4ccccc34)C2C2CCCCC2)[nH]n1 (centres undefined)	-23%	-4%	?	1.5µM*	11%	i
Clc1cccc(N/N=C(\Cc2nc3ccccc3[nH]2)c2ccccc2)c1	4%	-23%	21µM*	?	?	?
O=C(Cc1ccc([N+](=O)[O-])cc1)NCC1CCCO1 (centres undefined)	-2%	2%	i	-1%	0%	i
CC(N)c1csc(NC(=O)c2cc(C(C)(C)C)nn2Cc2ccccc2)n1 (centres undefined)	18µM*	?	?	/	/	?
Cc1ccccc1NC(=S)N=Nc1c(O)n(C)c2ccc(S(=O)(=O)N3CCOCC3)cc12	?	21µM*	?	1%	?	?
C=CCn1c(-c2oc3nc(-c4ccccc4)cc(-c4ccccc4)c3c2N)n[nH]c1=S	3%	5%	9.2µM*	7.3µM*	8.2µM*	i
COc1cccc(C(=O)Nc2ccccc2-c2nnc(-c3cccc(OC)c3)o2)c1	/	/	i	/	/	i
COCCCNC(=O)C1CCN(C(=O)c2ccc(-n3ccc4ccccc43)s2)CC1	/	/	i	/	/	i
CC(=O)c1ccc(NC(=O)CSC2=Nc3ccccc3N=C(c3ccc(F)cc3)C2)cc1	/	/	i	/	/	i
O=C(COc1ccc(-n2ccnc2)cc1)Nc1cccc(F)c1	?	?	?	-3%	-18%	?
Cc1ccc(C)c(N2CCN(C(=O)C(CC(C)C)NS(=O)(=O)c3ccc4nc(C)sc4c3)CC2)c1 (centres undefined)	/	/	?	/	/	i
Cc1nc(N2CCN(C)CC2)c2nnn(Cc3ccccc3)c2n1	-3%	-1%	/	/	/	/

Compound activity from PubChem BioAssay.
